# Reference: PubChem BioAssay (NCI)
# The panel holds about 83,000 compounds, 20% with a hit somewhere; the sample as a whole holds those more often.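 Interpretation: 100, growth as untreated; towards 0, rising growth inhibition; 0, no net growth; 0 to -100, cell death. Compounds scoring below 10 were considered active.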 A number with no mark means an inactive call. Calls of active or inactive are those of the source.
# What was measured:
# Assay in all cases: NCI-60 one-dose screen, 48 h (100 = growth as untreated, 0 = no growth, -100 = all killed)
# Details in all cases: 10 µM unless noted
# SK-MEL-2 melanoma = system: SK-MEL-2 melanoma
# EKVX NSCLC = system: EKVX NSCLC
# SN12C renal = system: SN12C renal
# UO-31 renal = system: UO-31 renal
# TK-10 renal = system: TK-10 renal
# ACHN renal = system: ACHN renal
# CAKI-1 renal = system: CAKI-1 renal
# A498 renal = system: A498 renal
# CCRF-CEM leukemia = system: CCRF-CEM leukemia
# MOLT-4 leukemia = system: MOLT-4 leukemia
Structure (SMILES),growth (SK-MEL-2 melanoma),growth (EKVX NSCLC),growth (SN12C renal),growth (UO-31 renal),growth (TK-10 renal),growth (ACHN renal),growth (CAKI-1 renal),growth (A498 renal),growth (CCRF-CEM leukemia),growth (MOLT-4 leukemia)
O=C(N=Nc1c(O)[nH]c2ccccc12)c1cc(-c2ccccc2)on1,108%,92%,96%,85.4%,123%,97.2%,86.7%,103%,107%,104%
CCCCC/C(C=C(C#N)C#N)=C/c1ccccc1,82.4%,106%,81.1%,34.7%,105%,41.6%,81.4%,112%,,13.4%
COc1cc2nc(N3CCCC3)nc(NCc3ccccc3)c2cc1OC,106%,74.7%,69.6%,52.1%,100%,62.2%,65.8%,36.3%,5.92% (active),35.4%
O=C1NC(=O)C(c2ccc(Cl)cc2Cl)N1 (stereo unspecified),110%,113%,104%,73.2%,98.1%,110%,100%,96.6%,,94.3%
CC[C@H]1OC(=O)[C@H](C)[C@@H](O[C@H]2C[C@@](C)(OC)[C@@H](O)[C@H](C)O2)[C@H](C)[C@@H](O[C@@H]2O[C@H](C)C[C@H](N(C)C)[C@H]2O)[C@](C)(O)C[C@H](C)CN(C)[C@H](C)[C@@H](O)[C@]1(C)O,117%,86.5%,93.9%,78.9%,103%,96.5%,96.6%,,120%,103%
Nc1nc2ccc3[nH]ncc3c2c2c1CCCC2,-7.53% (active),-4.32% (active),11.3%,5.99% (active),4.7% (active),3.71% (active),6.67% (active),,0.983% (active),
COc1ccc(/C=C\c2cc(OC)c(OC)c(OC)c2)cc1OCC(=O)Nc1ccc2nc(C)sc2c1,-1.27% (active),66.8%,51.8%,5.67% (active),1.02% (active),47.1%,23%,80.1%,,22.7%
CC(C)C[C@@H](NC(=O)[C@@H](Cc1ccccc1)NC(=O)c1cnccn1)B1Oc2ccc(C[C@H](NC(=O)[C@H](Cc3ccc4c(c3)OB([C@@H](CC(C)C)NC(=O)[C@@H](Cc3ccccc3)NC(=O)c3cnccn3)O4)NC(=O)[C@@H](N)CC3CCC4OB([C@@H](CC(C)C)NC(=O)[C@@H](CC5CCCCC5)NC(=O)C5CNCCN5)OC4C3)C(=O)NCCCC[C@@H]3NC(=O)[C@@H](Cc4ccccc4)NC(=O)[C@H](CC(=O)O)NC(=O)CNC(=O)[C@H](CCCNC(=N)N)NC3=O)cc2O1 (stereo partly specified),-15.9% (active),-16.4% (active),-40.2% (active),-27.2% (active),-77.8% (active),-11.9% (active),-40.9% (active),-96% (active),,1.17% (active)
Nc1n[nH]c2cc(F)c([C@@H]3Nc4ccc5[nH]ncc5c4[C@H]4C5CCC(C5)[C@@H]34)cc12 (stereo partly specified),26.2%,47.2%,33.5%,38.6%,52.5%,21.1%,9.87% (active),,16.6%,16.1%
O=C(O)COc1ccc(Cl)cc1C1CCCCC1,103%,117%,98.5%,87.6%,101%,107%,99.4%,90.2%,,87.9%
Cc1nn(-c2cc(=O)[nH]c3ccc(Cl)cc23)c(N)c1C#N,100%,92.3%,102%,70.7%,133%,99%,85.8%,,101%,110%
FC(F)(F)c1[nH]ncc1-c1nc2ccc3n[nH]c(C#Cc4cccnc4)c3c2c2c1CCCC2,65.8%,30.1%,37.9%,19.8%,46.4%,22.6%,-7% (active),,25.2%,
CC1=CC(C)(C)Nc2ccc(Cc3ccc4c(c3)C(C)=CC(C)(C)N4)cc21,90.6%,81.4%,97.1%,77.8%,112%,93.8%,73.6%,109%,,82.9%
CC1=C[C@H]2c3c(c(O)c(O)c4oc5cc(O)ccc5c(=O)c34)[C@H](c3cc(O)c(O)c4oc5cc(O)ccc5c(=O)c34)[C@H]2C(C)(C)C1,44.8%,51.1%,28.7%,46.5%,56%,37.9%,40.3%,,27.1%,25.3%
